Measurements reported in PubChem BioAssay.
Calls of active or inactive are those of the source.

Columns and labels:
[1] = compound effects on lung adenocarcinoma cell viability – A549, calcein-AM fluorescence, 48 h, basal, profiling panel (AID 1162); details: higher = more signal
[2] = compound effects on differentiated 3T3-L1 adipocyte viability – cell-based, 3T3-L1 adipocytes, calcein-AM fluorescence, 48 h, basal, profiling panel (AID 1163); details: 3T3-L1 adipocytes viability, higher = more signal
[3] = compound effects on hepatocellular carcinoma cell viability – HepG2, calcein-AM fluorescence, 48 h, basal, profiling panel (AID 1164); details: higher = more signal
[4] = compound effects on multiple myeloma cell viability – MM1S, calcein-AM fluorescence, 48 h, basal, profiling panel (AID 1165); details: higher = more signal;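 also: viability of MM1S multiple myeloma cells under basal unstimulated conditions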
[5] = calcein-AM signal in unstimulated myeloma cells – cell-based, calcein-AM fluorescence, 48 h, PK04 Diversity Set, profiling panel (AID 1166); details: RPMI8226 myeloma viability, higher = more signal;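 also: cells grown under basal conditions without added stimulus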
[6] = JC-1 mitochondrial signal, unstimulated HepG2 cells – cell-based, JC-1 fluorescence, 24 h, 100 nL compound, profiling panel (AID 1167); details: HepG2 mitochondrial potential, higher = more signal
[7] = JC-1 mitochondrial signal, unstimulated adipocytes – cell-based, JC-1 fluorescence, 3T3-L1 adipocytes, 24 h, 100 nL compound, profiling panel (AID 1168); details: JC-1 mitochondrial fluorescence, higher = more signal, called active from +8 up or from −8 down
[8] = JC-1 mitochondrial signal, unstimulated myeloma cells – cell-based, JC-1 fluorescence, RPMI8226, 24 h, 100 nL compound, profiling panel (AID 1169); details: JC-1 mitochondrial potential fluorescence, higher = more signal
[9] = JC-1 mitochondrial signal, unstimulated MM1S myeloma – cell-based, JC-1 fluorescence, 24 h, 100 nL compound, profiling panel (AID 1170); details: MM1S mitochondrial potential, higher = more signal
[10] = resazurin metabolic signal in A549 cells – cell-based, resazurin fluorescence, 24 h, PK04 Diversity Set, profiling panel (AID 1171); details: A549 viability, higher = more signal, called active from +8 up or from −8 down
Also: test concentration not given here.

Row | SMILES | z-score [1] | z-score [2] | z-score [3] | z-score [4] | z-score [5] | z-score [6] | z-score [7] | z-score [8] | z-score [9] | z-score [10]
1 | CC(=O)N1CC2(CC2)CC1c1ccccc1 (stereo not given) | -1.64 | 0.334 | -1.34 | -0.386 | -1.14 | -1.15 | -1.86 (inactive) | 0.0805 | 0.359 | -0.714 (inactive)
2 | COC(=O)[C@]1(CCS(=O)(=O)c2ccccc2)N=C(c2ccc(OCCCO)cc2)O[C@@H]1c1ccccc1N=[N+]=[N-] | -1.49 | 1.78 | -2.18 | -2.8 | -3.33 | 0.811 | -0.294 (inactive) | -1.13 | 0.546 | -3.46 (inactive)
3 | CC(C)C[C@@H]1NC(=O)[C@@H]2C[C@H](C(=O)NCCCCCCN)[C@H](c3cccc(OCCO)c3)N2C1=O | -0.038 | 0.971 | -0.822 | 0.206 | -0.703 | -0.39 | 0.433 (inactive) | -0.84 | 0.519 | -0.862 (inactive)
4 | COc1cc(C(O)C2C=CC3C(=O)N(C)C(=O)C3N2Nc2ccccc2)cc(OC)c1OC (stereo not given) | 0.212 | 0.555 | -0.0987 | 0.0355 | 0.438 | -0.349 | -0.604 (inactive) | 0.221 | -0.471 | 0.144 (inactive)
5 | COc1cc2c(cc1O)C(c1cccs1)N(Cc1cc3c(cc1Br)OCO3)CC2 (stereo not given) | -1.67 | -0.406 | -3.83 | -3.19 | -4.43 | -3.57 | -0.0381 (inactive) | -0.976 | -0.488 | -0.741 (inactive)
6 | O=C(c1ccccc1)N1C(=O)[C@]2(Cc3ccccc31)N=C(c1ccc(OCCCO)cc1)O[C@@H]2c1ccccc1 | -1.84 | 0.736 | -2.44 | -3.55 | -4.35 | -2.26 | -0.0262 (inactive) | -1.18 | -2.17 | -2.83 (inactive)
7 | [N-]=[N+]=Nc1ccccc1[C@@H]1OC(c2ccc(OCCCO)cc2)=N[C@]1(Cc1ccccc1)C(=O)O | 0.666 | 0.344 | 0.547 | -1.49 | -0.56 | -1.24 | 1.62 (inactive) | -0.739 | -0.883 | 1.2 (inactive)
8 | C=C[C@H](C)[C@H](OC(=O)Nc1ccc(SC)cc1)c1ccc(OCCO)cc1 | 0.0889 | 0.954 | -0.47 | -0.889 | -2.41 | -2.67 | 0.508 (inactive) | -0.781 | -0.72 | -1.48 (inactive)
9 | CC(C)(C)OC(=O)COc1cccc(C(=O)CCN2CCOCC2)c1 | 1.06 | 0.477 | -0.0751 | -3.27 | -4.4 | -1.01 | -0.0351 (inactive) | -0.885 | -2.04 | 1.5 (inactive)
10 | COc1cccc(C)c1NC(=O)O[C@H]1[C@H](OC(=O)Nc2ccc3c(c2)OCO3)[C@@H](OC(=O)Nc2ccc3c(c2)OCO3)[C@@H](OC)O[C@@H]1CO | -0.551 | -0.271 | -1.28 | -2.27 | -0.815 | -0.445 | 0.925 (inactive) | -0.863 | -0.0492 | -0.315 (inactive)
11 | CCCC#C[Si](O[C@H](CC)c1cn([C@H](C)c2ccccc2)nn1)(C(C)C)C(C)C | 1.18 | -0.374 | 0.9 | -1.32 | -1.74 | 0.621 | 0.698 (inactive) | -0.0539 | -0.0359 | 0.61 (inactive)
12 | CN1C2C=C(CCCO)C(C3C(=O)N(C(N)=O)C(=O)C32)C1C1CC1 (stereo not given) | 0.0701 | -0.0683 | 0.592 | 0.0641 | -0.952 | -0.486 | 0.0295 (inactive) | 0.192 | 0.238 | -0.513 (inactive)
13 | C=CCN1C(=O)[C@]2(CCC(=O)OC(C)(C)C)N=C(c3ccc(OCCCO)cc3)O[C@@H]2c2ccccc21 | -0.656 | 1.79 | -1.74 | -3.56 | -4.05 | -1.45 | 4.11 (inactive) | -1.05 | -2.81 | -2.21 (inactive)
14 | O=C(C1N=C(c2ccc(OCCCO)cc2)N(c2ccccc2)O1)N1CCCCC1 (stereo not given) | 0.775 | 0.936 | 0.772 | 0.301 | 0.609 | 0.223 | -0.716 (inactive) | -0.779 | -0.313 | 1.07 (inactive)
15 | CCCCN1CC=CC23O[C@@H]4/C=C\CCCOC(=O)C4[C@H]2C(=O)N(CCO)[C@@H]3C1=O (stereo not given in full) | -0.129 | 1.63 | -0.0509 | 1.04 | -0.711 | -0.415 | 0.0794 (inactive) | 0.378 | 1.39 | -0.688 (inactive)
16 | COc1ccc(CCNC(=O)[C@@]2(Sc3ccc(C)cc3)CC(=O)N(Cc3ccccc3C(F)(F)F)[C@@H]2c2ccc(CO)cc2I)cc1 | 0.751 | -0.178 | -0.253 | -2.41 | -2.36 | -1.03 | -0.322 (inactive) | -0.714 | -0.841 | 0.956 (inactive)
17 | CCOC(=O)C[C@H]1[C@H](OC(=O)Cc2ccc3c(c2)OCO3)[C@@H](NC(=O)c2ccc3ccccc3n2)c2cc(OCCCO)ccc2N1C(=O)c1ccc2ccccc2n1 | 5.35 | 1.03 | 1.83 | -1.01 | 0.121 | 2.81 | 0.413 (inactive) | 0.362 | 0.981 | -0.387 (inactive)
18 | CC[C@@H]1O[Si](C(C)C)(C(C)C)c2c1cc(-c1cc(C)c(OC)c(C)c1)nc2-c1ccc(Oc2ccccc2)cc1 | -0.472 | -0.25 | -0.601 | 0.287 | -0.388 | -0.557 | 0.202 (inactive) | 0.756 | 0.207 | 1.69 (inactive)
19 | COc1ccc(CCNC(=O)[C@@]2(Cc3ccccc3I)c3ccccc3C(=O)N(C3CCCCC3)[C@H]2c2ccc(CO)cc2)cc1 | 1 | 2.42 | -0.449 | -1.93 | -2.47 | 2.5 | 0.537 (inactive) | -0.184 | -1.17 | -0.584 (inactive)
20 | CCCCNC(=O)c1ccc(C#CC(C)(C)C)c(OC(C)=O)c1 | 0.3 | 1.75 | -0.835 | 0.13 | -1.37 | -0.75 | -0.103 (inactive) | -0.284 | -0.221 | -0.654 (inactive)
21 | COc1ccc([Si](C)(C)[C@H]2[C@H](CC(=O)N3CCC[C@H]3CO)O[C@@]3(C(=O)N(Cc4ccc(N5CCOC5=O)cc4)c4ccccc43)[C@@H]2C)cc1 | -0.585 | 0.722 | -0.557 | -2.27 | -3.98 | 2.41 | 0.388 (inactive) | -1.06 | -0.325 | 0.0083 (inactive)
22 | Cc1ccc(S[C@]2(C(=O)NCC(F)(F)F)CC(=O)N(Cc3cc(C(F)(F)F)cc(C(F)(F)F)c3)[C@@H]2c2ccc(CO)cc2)cc1 | 0.0806 | -0.547 | 0.643 | -0.783 | -0.759 | -0.693 | -0.658 (inactive) | 0.213 | -0.299 | -0.45 (inactive)
23 | CCCCCN1CC=CC23O[C@@H]4/C=C\CCCOC(=O)C4[C@H]2C(=O)N(C(C)CO)[C@@H]3C1=O (stereo not given in full) | 0.327 | -0.0628 | -0.0728 | 1.16 | 0.15 | 0.37 | 0.0667 (inactive) | 1.08 | -1.13 | 0.423 (inactive)
24 | CCC1=C2CN(Cc3ccccc3)[C@@H](C(=O)Cc3ccccc3)C2C=CCC1 (stereo not given in full) | 0.0398 | 1.47 | -0.342 | 0.435 | -0.96 | 0.821 | 0.152 (inactive) | 0.424 | -0.948 | 0.822 (inactive)
25 | CN(C)C(=O)[C@@]1(Cc2ccccc2)N=C(c2ccc(OCCCO)cc2)O[C@H]1c1ccccc1 | -0.518 | 0.208 | 0.64 | -0.918 | -3.24 | 0.285 | 0.708 (inactive) | -0.0484 | -0.303 | 1.18 (inactive)
26 | CCCC[C@@H](O)C1=C(COC)C[C@H]2C(=O)N(Cc3ccccc3)C(=O)[C@H]2[C@H]1CO | 0.449 | -1 | 1.35 | 0.887 | 0.105 | -0.0934 | 0.0385 (inactive) | -0.851 | -1.35 | 0.0943 (inactive)
27 | N#Cc1ccc(NN2C(C(O)c3ccc(Br)cc3)C=CC3C(=O)N(c4ccccc4)C(=O)C32)cc1 (stereo not given) | 0.647 | 0.0175 | 1.11 | -0.615 | 0.201 | -0.574 | 0.507 (inactive) | 0.244 | 0.0172 | -0.421 (inactive)
28 | C#Cc1cc2ccccc2oc1=O | -1.35 | -1.04 | -0.651 | -0.932 | -0.414 | -1.5 | 0.272 (inactive) | 0.923 | -0.99 | -0.629 (inactive)
29 | COCCOC(=O)N1C(=O)[C@@]2(c3cc(C#CC4=CCCCC4)ccc31)[C@H](c1ccccc1OCCO)N1[C@H](c3ccccc3)[C@H](c3ccccc3)OC(=O)[C@H]1[C@@H]2C(=O)N1CCN(c2ncccn2)CC1 | -1.17 | 0.956 | 0.195 | -0.118 | -1.92 | 0.259 | 2.14 (inactive) | -0.423 | -1.19 | 0.753 (inactive)
